Assay results taken from PubChem BioAssay (NCI).
Compounds without any hit were thinned out: in the full panel of roughly 83,000, 20% have a hit.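 Step 1: grow cells in 96-well plates. Step 2: add test compound at a single concentration. Step 3: incubate 48 h. Step 4: record percent growth.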 Calls of active or inactive are those of the source. Rule for the calls: active = growth percent below 10; inactive = the rest.

Legend:
Test in all cases: NCI-60 one-dose screen, 48 h (100 = growth as untreated, 0 = no growth, -100 = all killed)
Conditions in all cases: 10 µM unless noted
SK-MEL-2 melanoma = test system: SK-MEL-2 melanoma
EKVX NSCLC = test system: EKVX NSCLC
SN12C renal = test system: SN12C renal
UO-31 renal = test system: UO-31 renal
TK-10 renal = test system: TK-10 renal
ACHN renal = test system: ACHN renal
A498 renal = test system: A498 renal
CCRF-CEM leukemia = test system: CCRF-CEM leukemia
MOLT-4 leukemia = test system: MOLT-4 leukemia
SR leukemia = test system: SR leukemia
OVCAR-8 ovarian = test system: OVCAR-8 ovarian
OVCAR-5 ovarian = test system: OVCAR-5 ovarian
OVCAR-4 ovarian = test system: OVCAR-4 ovarian
SK-OV-3 ovarian = test system: SK-OV-3 ovarian
IGROV1 ovarian = test system: IGROV1 ovarian
OVCAR-3 ovarian = test system: OVCAR-3 ovarian
HS 578T breast = test system: HS 578T breast
NCI/ADR-RES ovarian = test system: NCI/ADR-RES ovarian
RPMI-8226 leukemia = test system: RPMI-8226 leukemia
CAKI-1 renal = test system: CAKI-1 renal

Measured: growth

NCCCNc1nc2ccccc2c2c(=O)c3cc(OC(F)(F)F)ccc3sc12
active: ACHN renal -22.8% | CCRF-CEM leukemia -2.58% | MOLT-4 leukemia -39.5% | SR leukemia -31.1% | OVCAR-8 ovarian -0.0816% | OVCAR-4 ovarian -58.3% | OVCAR-3 ovarian -73.3% | HS 578T breast 1.28% | NCI/ADR-RES ovarian -29%
inactive: SK-MEL-2 melanoma 89.3% | EKVX NSCLC 67.9% | SN12C renal 41.3% | UO-31 renal 33.8% | TK-10 renal 64.7% | A498 renal 21.4% | OVCAR-5 ovarian 76% | SK-OV-3 ovarian 89.9% | IGROV1 ovarian 35.4%

Cc1cc(Cl)ccc1NS(=O)(=O)c1ccc(-c2cnc(C3CC3)o2)cc1
inactive: SK-MEL-2 melanoma 80.4% | EKVX NSCLC 32.4% | SN12C renal 46.7% | UO-31 renal 45.8% | TK-10 renal 66.9% | ACHN renal 27.5% | CCRF-CEM leukemia 22% | RPMI-8226 leukemia 19.3% | OVCAR-8 ovarian 27.4% | OVCAR-5 ovarian 27.8% | OVCAR-4 ovarian 40% | SK-OV-3 ovarian 50.8% | IGROV1 ovarian 23.3% | HS 578T breast 22.1%
active: A498 renal -5.2% | MOLT-4 leukemia 2.78% | OVCAR-3 ovarian -16.9% | NCI/ADR-RES ovarian 6.12%

O=C(COc1ccc(/C=C2\Cc3ccc(Cl)cc3C2=O)cc1)Nc1nc2ccccc2s1
active: IGROV1 ovarian -61.5%
inactive: SK-MEL-2 melanoma 122% | EKVX NSCLC 117% | SN12C renal 102% | UO-31 renal 69.1% | TK-10 renal 151% | ACHN renal 94.2% | A498 renal 130% | CCRF-CEM leukemia 73.5% | MOLT-4 leukemia 69.8% | SR leukemia 75.5% | RPMI-8226 leukemia 93.1% | OVCAR-5 ovarian 108% | OVCAR-4 ovarian 109% | SK-OV-3 ovarian 104% | OVCAR-3 ovarian 104% | HS 578T breast 91% | NCI/ADR-RES ovarian 99.2%

COc1cc(C(=O)/C=C/c2sc(Cl)nc2Cl)cc(OC)c1OC
active: SN12C renal 7.55% | ACHN renal -94.7% | RPMI-8226 leukemia -38% | OVCAR-3 ovarian -95.5%
inactive: SK-MEL-2 melanoma 82.7% | EKVX NSCLC 55.6% | UO-31 renal 67.2% | TK-10 renal 94.3% | A498 renal 89.9% | CCRF-CEM leukemia 10.9% | MOLT-4 leukemia 23.2% | OVCAR-8 ovarian 33.6% | OVCAR-5 ovarian 77.1% | OVCAR-4 ovarian 57.2% | SK-OV-3 ovarian 97.7% | IGROV1 ovarian 25.5% | HS 578T breast 71.3% | NCI/ADR-RES ovarian 76.3%

CN1CCN(c2ccc(-c3ccc4ncc(C#N)c(Nc5ccc(F)c(Cl)c5)c4c3)cn2)CC1
inactive: SK-MEL-2 melanoma 49.7% | EKVX NSCLC 48.4% | SN12C renal 62.5% | UO-31 renal 28.7% | TK-10 renal 34.1% | ACHN renal 17.4% | CCRF-CEM leukemia 37.8% | MOLT-4 leukemia 38.2% | RPMI-8226 leukemia 14.9% | OVCAR-8 ovarian 59.8% | OVCAR-5 ovarian 60.8% | OVCAR-4 ovarian 52.2% | SK-OV-3 ovarian 25.8% | OVCAR-3 ovarian 58.6% | HS 578T breast 52.2% | NCI/ADR-RES ovarian 67.8%
active: A498 renal -7.02% | IGROV1 ovarian 8.52%

O=C1c2cccc3cccc(c23)C(=O)N1Nc1nc(NC2CCCCC2)nc(N2CCOCC2)n1
inactive: SK-MEL-2 melanoma 109% | EKVX NSCLC 90% | SN12C renal 93.9% | UO-31 renal 69.1% | TK-10 renal 129% | ACHN renal 89.7% | A498 renal 127% | CCRF-CEM leukemia 90.1% | MOLT-4 leukemia 90% | SR leukemia 91% | OVCAR-8 ovarian 99% | OVCAR-5 ovarian 95.6% | OVCAR-4 ovarian 106% | SK-OV-3 ovarian 95.7% | IGROV1 ovarian 90.3% | OVCAR-3 ovarian 103% | HS 578T breast 99.4% | NCI/ADR-RES ovarian 99.8%

CNCCCNc1nc2ccccc2c2c(=O)c3cc(F)ccc3sc12
inactive: SK-MEL-2 melanoma 91% | EKVX NSCLC 64.7% | SN12C renal 58.7% | UO-31 renal 20.8% | TK-10 renal 43.3% | ACHN renal 10.9% | A498 renal 28% | OVCAR-8 ovarian 28% | OVCAR-5 ovarian 66.3% | OVCAR-4 ovarian 19.9% | SK-OV-3 ovarian 75.4% | IGROV1 ovarian 41.4% | HS 578T breast 37.8% | NCI/ADR-RES ovarian 21.4%
active: CCRF-CEM leukemia -3.67% | MOLT-4 leukemia -27.9% | SR leukemia -35.9% | OVCAR-3 ovarian -1%

CCN(CC)S(=O)(=O)c1ccc(NC(=O)CSc2nnc(C)n2-c2ccccc2)cc1
active: IGROV1 ovarian -1.42%
inactive: SK-MEL-2 melanoma 92.5% | EKVX NSCLC 107% | SN12C renal 98.1% | UO-31 renal 80.8% | TK-10 renal 126% | ACHN renal 98.7% | A498 renal 107% | CCRF-CEM leukemia 97.9% | MOLT-4 leukemia 96.2% | RPMI-8226 leukemia 103% | OVCAR-8 ovarian 102% | OVCAR-5 ovarian 95.4% | SK-OV-3 ovarian 105% | OVCAR-3 ovarian 116% | HS 578T breast 95.5% | NCI/ADR-RES ovarian 99.2%

NS(=O)(=O)c1ccc(-n2nc(-c3ccc(Cl)cc3)c3ccccc3c2=O)cc1
inactive: SK-MEL-2 melanoma 110% | EKVX NSCLC 82.5% | SN12C renal 93.4% | UO-31 renal 52.6% | TK-10 renal 152% | ACHN renal 94.8% | A498 renal 123% | CCRF-CEM leukemia 70.3% | MOLT-4 leukemia 59.5% | RPMI-8226 leukemia 84.6% | OVCAR-8 ovarian 96.9% | OVCAR-5 ovarian 93.7% | OVCAR-4 ovarian 93.7% | SK-OV-3 ovarian 96.9% | IGROV1 ovarian 75.5% | OVCAR-3 ovarian 108% | HS 578T breast 88.7% | NCI/ADR-RES ovarian 86.2%

C#Cc1cccc(NC(=O)Nc2ccccc2NC(=O)CCl)c1
active: SK-MEL-2 melanoma -56% [8.25 µM] | SN12C renal -68.6% [8.25 µM] | UO-31 renal -97.7% [8.25 µM] | TK-10 renal -27.8% [8.25 µM] | ACHN renal -84.1% [8.25 µM] | A498 renal -93.4% [8.25 µM] | OVCAR-8 ovarian -13.6% [8.25 µM] | OVCAR-5 ovarian -26% [8.25 µM] | OVCAR-4 ovarian -33.4% [8.25 µM] | IGROV1 ovarian -54.4% [8.25 µM] | OVCAR-3 ovarian -74.8% [8.25 µM] | HS 578T breast -1.15% [8.25 µM] | NCI/ADR-RES ovarian -2.56% [8.25 µM]
inactive: EKVX NSCLC 71.9% [8.25 µM] | CCRF-CEM leukemia 22.2% [8.25 µM] | MOLT-4 leukemia 24.5% [8.25 µM] | RPMI-8226 leukemia 10.7% [8.25 µM] | SK-OV-3 ovarian 85.3% [8.25 µM]

CCOC(=O)C1=C(N)Oc2c(sc3c(C)cccc23)C1c1ccc(OC)cc1 (configuration not stated)
inactive: SK-MEL-2 melanoma 22.9% | SN12C renal 39.7% | UO-31 renal 41.5% | TK-10 renal 110% | ACHN renal 34% | CCRF-CEM leukemia 24.3% | MOLT-4 leukemia 29.4% | SR leukemia 29.1% | OVCAR-5 ovarian 75.9% | OVCAR-4 ovarian 65.5% | SK-OV-3 ovarian 57.7% | IGROV1 ovarian 27.9% | OVCAR-3 ovarian 11% | HS 578T breast 30% | NCI/ADR-RES ovarian 30.8%
active: CAKI-1 renal 5.78% | A498 renal 4.89%

Fc1cc2c(cc1Cl)N(c1ncnc3ccc(-c4cnc5cnccn45)cc13)CC2
inactive: SK-MEL-2 melanoma 102% | SN12C renal 79.3% | UO-31 renal 42.1% | TK-10 renal 96.9% | ACHN renal 60.4% | CAKI-1 renal 62.8% | A498 renal 45.6% | CCRF-CEM leukemia 108% | MOLT-4 leukemia 98.9% | RPMI-8226 leukemia 95.2% | OVCAR-8 ovarian 91.4% | OVCAR-5 ovarian 74.4% | OVCAR-4 ovarian 94.8% | SK-OV-3 ovarian 94.2% | IGROV1 ovarian 48.2% | OVCAR-3 ovarian 87.4% | HS 578T breast 93.4% | NCI/ADR-RES ovarian 86.8%

CN1CCN(c2ccc(-c3ccc4ncc(C#N)c(Nc5ccc(F)c(Cl)c5)c4c3)cc2)CC1
inactive: SK-MEL-2 melanoma 48.3% | SN12C renal 59.9% | UO-31 renal 30.4% | TK-10 renal 36.3% | ACHN renal 18.9% | CAKI-1 renal 33.8% | CCRF-CEM leukemia 13.1% | MOLT-4 leukemia 35.7% | OVCAR-8 ovarian 47.9% | OVCAR-5 ovarian 57.6% | OVCAR-4 ovarian 46.8% | SK-OV-3 ovarian 27% | IGROV1 ovarian 11.4% | OVCAR-3 ovarian 59.8% | HS 578T breast 43.3% | NCI/ADR-RES ovarian 50.5%
active: A498 renal -7.38% | RPMI-8226 leukemia 4.87%

Cc1ccc(-c2nc(N3CCN(C(=O)c4ccc(OC(F)(F)F)cc4)CC3)c3ccccc3n2)cc1
inactive: SK-MEL-2 melanoma 102% | SN12C renal 90.5% | UO-31 renal 53.7% | TK-10 renal 90.6% | ACHN renal 89.5% | CAKI-1 renal 69.8% | A498 renal 63.7% | CCRF-CEM leukemia 75.3% | SR leukemia 78.5% | OVCAR-8 ovarian 90.3% | OVCAR-5 ovarian 97.8% | OVCAR-4 ovarian 106% | SK-OV-3 ovarian 99.3% | IGROV1 ovarian 85.6% | OVCAR-3 ovarian 93.9% | HS 578T breast 79.1% | NCI/ADR-RES ovarian 84.4%

COc1ccc(-c2cc(-c3ccc(Cl)cc3)c(C#N)c(=O)n2CCCCCC(=O)Nc2ccccc2N)cc1
inactive: SK-MEL-2 melanoma 58.5% | SN12C renal 41.9% | UO-31 renal 43% | TK-10 renal 78.3% | ACHN renal 34.2% | A498 renal 39.1% | CCRF-CEM leukemia 32.5% | OVCAR-8 ovarian 29.8% | OVCAR-5 ovarian 52.2% | OVCAR-4 ovarian 54.7% | SK-OV-3 ovarian 63.6% | IGROV1 ovarian 37.6% | OVCAR-3 ovarian 58.3% | HS 578T breast 70% | NCI/ADR-RES ovarian 33.3%
active: CAKI-1 renal 7.69% | SR leukemia -1.58%

Cn1cc(-c2cc3ncnc(Nc4ccc(CC(=O)Nc5cc(C(C)(C)C)on5)cc4)c3s2)cn1
inactive: SK-MEL-2 melanoma 14% | SN12C renal 15.4% | UO-31 renal 11% | TK-10 renal 17.8% | ACHN renal 14.1% | CCRF-CEM leukemia 10.8% | MOLT-4 leukemia 17.4% | SR leukemia 10.9% | OVCAR-8 ovarian 40.7% | OVCAR-5 ovarian 61.6% | OVCAR-4 ovarian 34.7% | SK-OV-3 ovarian 10.4% | IGROV1 ovarian 11.1% | OVCAR-3 ovarian 36.6% | HS 578T breast 15.6% | NCI/ADR-RES ovarian 60.6%
active: CAKI-1 renal 9.29% | A498 renal -18.6%

CNCCCC12CCC(c3ccccc31)c1ccccc12
inactive: SK-MEL-2 melanoma 100% | SN12C renal 73.4% | UO-31 renal 58% | TK-10 renal 80.2% | ACHN renal 80.6% | CAKI-1 renal 83.4% | A498 renal 93.7% | CCRF-CEM leukemia 84.7% | MOLT-4 leukemia 89.6% | RPMI-8226 leukemia 91% | OVCAR-8 ovarian 99.7% | OVCAR-5 ovarian 90.2% | OVCAR-4 ovarian 86.8% | SK-OV-3 ovarian 85.2% | IGROV1 ovarian 82.7% | OVCAR-3 ovarian 107% | HS 578T breast 87.3% | NCI/ADR-RES ovarian 89.5%
